Laboratory results taken from PubChem BioAssay AID624330 (Southern Research Specialized Biocontainment Screening …, 2012).
Screen size: about 340,000 compounds; about 2,100 (0.62%) were called active.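 Rule for the calls: active = first-screen hits whose inhibition reached a set limit at any dose in the follow-up dose series; inconclusive = inhibition above the set first-screen limit but never retested; inactive = the rest.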 Only a sample is shown. Measured potencies and affinities stand elsewhere.

Target: Rac GTPase-activating protein 1 (Homo sapiens) (UniProt Q9H0H5)
Sequence (Q9H0H5 whole entry, looked up): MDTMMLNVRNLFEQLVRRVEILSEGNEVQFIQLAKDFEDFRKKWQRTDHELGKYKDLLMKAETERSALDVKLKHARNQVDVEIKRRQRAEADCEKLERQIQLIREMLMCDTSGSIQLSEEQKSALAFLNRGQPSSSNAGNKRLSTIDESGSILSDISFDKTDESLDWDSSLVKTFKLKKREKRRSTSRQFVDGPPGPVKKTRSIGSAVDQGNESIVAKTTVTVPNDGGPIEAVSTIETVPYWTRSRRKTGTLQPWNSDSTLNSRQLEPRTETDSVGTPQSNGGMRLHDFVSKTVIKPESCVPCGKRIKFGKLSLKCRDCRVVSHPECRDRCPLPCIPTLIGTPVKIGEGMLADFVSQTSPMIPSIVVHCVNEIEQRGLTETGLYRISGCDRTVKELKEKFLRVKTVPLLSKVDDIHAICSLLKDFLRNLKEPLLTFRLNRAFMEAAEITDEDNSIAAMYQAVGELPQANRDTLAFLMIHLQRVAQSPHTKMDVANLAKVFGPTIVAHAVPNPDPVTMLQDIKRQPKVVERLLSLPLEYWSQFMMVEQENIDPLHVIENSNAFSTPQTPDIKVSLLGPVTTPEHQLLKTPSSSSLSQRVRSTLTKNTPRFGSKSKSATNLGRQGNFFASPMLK
Test: MgcRacGAP GTPase-activating activity inhibitors, confirmation, biochemical, ADP Hunter fluorescence, primary and confirmatory (AID 624330);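 note: fluorescence reports GDP produced by GAP-driven GTP hydrolysis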
Conditions: MgcRacGAP-stimulated Rac1 GTP hydrolysis, at 30 µM, active compounds read high, GST-tagged Rac1 F28L mutant substrate

inhibition, inactive:
O=C(Nc1ccc(Cl)c(Cl)c1)N1N=CCC1c1ccccc1 (stereo unspecified) 0.69%
COc1ccc(-c2cc(C(F)F)n3ncc(C(=O)Nc4c(C)n(C)n(-c5ccccc5)c4=O)c3n2)cc1 5.73%
COc1ccccc1NS(=O)(=O)c1cc(NC(=S)NCCN2CCOCC2)ccc1N1CCOCC1 21.5%
Cc1ccc(S(=O)(=O)N2CCCCC2)cc1NC(=O)C1=NN(c2ccccc2)C(=O)CC1 4.16%
Fc1ccc(OCc2nc3ccccc3s2)cc1 3.88%
c1ccc(OCc2nc3ccccc3s2)cc1 7.47%
O=c1oc2ccccc2c(O)c1Sc1c(O)c2ccccc2oc1=O 16.1%
COc1cc(C(=O)NCCCCc2ccccc2)cc(OC)c1OC 5.47%
COc1ncnc2c1ncn2CCCNCc1ccccn1 12.9%
COC(=O)C(NC(C)=O)(Nc1sc2c(c1C(N)=O)CCCC2)C(F)(F)F (stereo unspecified) 4.3%
Cn1c(-c2ccccc2)cnc1NCc1cc(Cl)ccc1O 31.7%
COc1ccc(CNc2ncc(-c3ccc(Cl)cc3)n2C)c(OC)c1OC 16.9%
Cn1c(-c2ccc(F)cc2)cnc1NCc1ccccc1F 25.9%
Cc1ccc(CNc2nc3ccccc3n2C)o1 8.19%
COc1ccc(CNc2ncc(-c3cccc([N+](=O)[O-])c3)n2C)c(OC)c1OC 28.9%
Cn1c(-c2ccc(F)cc2)cnc1NCc1ccc(F)cc1F 29.6%
COc1ccc(CNc2ncc(-c3ccccc3)n2C)c2ccccc12 23.6%
COc1ccccc1CNc1ncc(-c2ccc(F)cc2)n1C 28.3%
COc1ccc(CNC(=O)c2ccc(Cn3nc(C)c([N+](=O)[O-])c3C)o2)cc1 5.77%
Cc1cc(C)c(SSc2nnnn2-c2ccccc2)c(C)c1 27.2%
CC1CN(C(=O)CCNC(=O)c2ccccc2Cl)CC(C)O1 (stereo unspecified) 4.76%
COC(=O)[C@H](C(C)C)N(Cc1ccccc1)S(=O)(=O)CCN1CCN(c2ccccc2)CC1 3.71%
Cc1c(Br)c([N+](=O)[O-])nn1CC(=O)Nc1nccs1 -2.73%
COc1ccc(S(=O)(=O)NC(CC(=O)NC2CCCC2)c2ccco2)cc1 (stereo unspecified) 5.91%
O=C(C1CCN(S(=O)(=O)c2cccc3nsnc23)CC1)N1CCc2ccccc2C1 -5.35%
Cn1c(-c2ccc(F)cc2)cnc1NCc1ccc(C#N)cc1 24.6%
Cn1c(-c2ccc(F)cc2)cnc1NCc1ccccc1 25.3%
COc1ccc(N2C(=O)C3CC(C)=C(C)CC3C2=O)c(OC)c1 (stereo unspecified) 0.34%
COc1cc(N2C(=O)C=CC2=O)c(OC)cc1Cl -11.4%
O=C1C=CC(=O)N1c1ccccn1 7.4%
O=C(c1ccccc1)c1ccccc1N1C(=O)C=CC1=O 17.1%
CCCc1cc(=O)[nH]c(SCC(=O)Nc2ccc(C)c(S(=O)(=O)N3CCCCC3)c2)n1 6.98%
COc1cccc(OC)c1C(=O)N1CCN(c2ccccn2)CC1 6.84%
COC(=O)c1c(NC(=O)c2cccnc2)sc(C(=O)N(C)C)c1C 4.99%
COc1ccc(-c2cc3cc(OC)c(OC)cc3c(C)n2)cc1 6.65%
COc1ccc(-c2cc(-c3ccccc3O)[nH]n2)cc1OC 13.3%
COc1ccc(-c2cncnc2-c2ccc(OC)cc2O)cc1 2.33%
COc1ccc(-c2c(-c3ccc(O)cc3O)n[nH]c2C(F)(F)F)cc1 9.47%
COc1ccccc1-c1c(-c2ccc(O)cc2O)n[nH]c1C(F)(F)F 13.8%
COc1ccc(-c2cc3cc(OC)c(OC)cc3c(C)n2)cc1C 6.32%
COc1ccc(-c2nc(N)ncc2-c2ccccc2OC)c(O)c1 5.57%
COc1ccc(-c2cc(-c3ccc(OC)c(OC)c3)n[nH]2)c(O)c1 8.89%
COc1ccc(CNC(=O)C2CCCN(c3nn4c(=O)cc(C)nc4s3)C2)cc1 (stereo unspecified) 12.2%
CC1C2Cn3c(nc4ccccc43)C1N(C(C)C)O2 (stereo unspecified) 10.4%
Nc1ccc(C(=O)O)cc1S(=O)(=O)O 14.3%
CCOC(=O)c1cnc2c(Cl)c(Cl)ccc2c1NCCN1CCOCC1 8.14%
O=C(NC(=S)Nc1ccccc1Br)C1CCCCC1 13%
CCCN(CC(=O)Nc1ccccc1C)C(=O)C1CCN(S(=O)(=O)c2ccc3c(c2)OCCO3)CC1 4.31%
O=C(CCc1ccccc1)n1nc(-c2ccccc2)nc1NCc1ccco1 7.46%
COc1ccc(-c2nc(C(=O)O)cs2)cc1OC -2.83%
COc1ccc(-c2nc(CCl)cs2)cc1OC 1.88%
CCOc1ccc(-c2cc(C(=O)OC)[nH]n2)cc1 0.73%
CN(C)S(=O)(=O)c1ccc(C(=O)Nc2cccc(S(=O)(=O)NC3=NCCC3)c2)cc1 3.74%
O=[N+]([O-])c1ccc(N2CCN(c3cccc(Cl)c3)CC2)cn1 8.34%
Cn1c(-c2ccccc2)c(C(=O)CC#N)c2ccccc21 5.99%
Cn1c(-c2ccccc2)c(C(=O)CCl)c2ccccc21 -6.3%
COc1cc(-c2cc(C(=O)O)c3cc4ccccc4cc3n2)cc(OC)c1OC 11.4%
CCOc1ccc2nc(-c3ccc(OC)c(OC)c3)cc(C(=O)O)c2c1 11.1%
COc1ccc(-c2cc(C(=O)Nc3ccc(C(N)=O)cc3)c3ccccc3n2)cc1OC 12.9%
COc1ccc(-c2cc(C(=O)Nc3ccc(S(N)(=O)=O)cc3)c3ccccc3n2)cc1OC -3.78%
O=C(Nc1ccc(NC(=O)C2CC2)cn1)c1ccccc1 9.99%
COc1ccccc1-c1noc(-c2ccccc2C(=O)NCc2ccco2)n1 4.73%
Cc1ccc(C)n1CCN1CCN(S(=O)(=O)c2ccc(F)cc2F)CC1 4.22%
S=c1[nH]nc(-c2ccco2)n1/N=C/c1c(Cl)cccc1Cl 8.7%
S=c1[nH]nc(-c2ccco2)n1/N=C/c1ccccc1Cl 14.4%
S=c1[nH]nc(-c2ccco2)n1/N=C/c1ccc(Cl)c(Cl)c1 7.47%
S=c1[nH]nc(-c2ccco2)n1/N=C/c1cccc(Cl)c1 12%
COc1cccc(NC(=O)CN(C)C(=O)CSc2nc3ccccc3s2)c1 -3.45%
CCOc1ccc(N2C(=O)CC(NCCc3ccc(S(N)(=O)=O)cc3)C2=O)cc1 (stereo unspecified) 9.91%
O=C(O)[C@H]1CCCC[C@H]1C(=O)Nc1ccc(S(=O)(=O)N2CCCCC2)cc1 6.35%
CCOc1ccc(/C=N/NC(=O)c2ccc(Cn3cc(Br)cn3)o2)cc1 -8.44%
CC(=O)C(=Nc1ccc(Cl)cc1Cl)NNc1cccc(Cl)c1 22.6%
CC1CN(CCOc2cccc(Oc3ccccc3)c2)CC(C)O1 (stereo unspecified) 19.8%
CCC(=O)c1ccccc1OCCCN1CCC(Cc2ccccc2)CC1 16.5%
COC(=O)c1ccccc1OCCN1CCCCCC1 24.5%
CCOc1ccccc1OCCN1CCC(Cc2ccccc2)CC1 11.1%
CC1CC(C)CN(CCOc2cccc(Cl)c2Cl)C1 (stereo unspecified) 18.8%
CCN1CCN(Cc2ccc(OCc3ccccc3)c(OC)c2)CC1 14.4%
c1ccc(Oc2cccc(OCCCCN3CCCC3)c2)cc1 18.1%
Clc1cccc(OCCCN2CCCC2)c1Cl 19%
CCc1ccc(/C([O-])=C(/C(=S)NCCN2CCOCC2)[n+]2ccccc2)cc1 -2.62%
CC[C@]12c3[nH]c4ccc(Cl)cc4c3CCN1C(=O)[C@@H](CC(=O)NCc1ccco1)C[C@@H]2C(=O)N1CCN(C(=O)C2CC2)CC1 9.23%
CC12CCC(=O)N1C(C(=O)N1CCN(S(=O)(=O)c3ccccc3F)CC1)CS2 (stereo unspecified) 2.86%
CCOC(=O)c1ccc2c(c1)nc(-c1ccc(F)cc1)c1nccn12 0.78%
COc1ccc(CN2CCOCCOCCOCCOCCOCC2)cc1 12.1%
CCC(=O)Nc1cccc(NC(=O)CN2CCN(c3ccccc3OC)CC2)c1 9.77%
Cc1ccc(C2(C)NC(=O)N(CC(=O)N(c3ccccc3)C3CCS(=O)(=O)C3)C2=O)cc1 (stereo unspecified) -6.22%
CCN(CC)S(=O)(=O)c1cccc(C(=O)NN2Cc3ccccc3C2=N)c1 -4.56%
CCn1c(SCC(=O)Nc2ccc(C)cc2)nnc1-c1ccc(O)cc1 5.22%
C=CCn1c(SCC(=O)Nc2ccc3c(c2)OCO3)nnc1-c1ccccc1 6.23%
CCn1c(SCC(=O)Nc2cc(C)on2)nnc1-c1cccc(C)c1 7.99%
C=CCn1c(SCC(=O)NNC(=O)Nc2ccc(C)cc2)nnc1-c1ccccc1 1.01%
Cc1csc(=O)n1CCC(=O)OCC(=O)Nc1ccc(Cl)cn1 4.45%
CCOc1ccc(S(=O)(=O)N/N=C(\C)C2CCCCC2)cc1 3.81%
CCCCOc1ccc(/C=N/NC(=O)c2csc(C)c2C)cc1 16.6%
COc1cccc(-n2nnc3c(=O)n(CC(=O)N4CCC(C)CC4)cnc32)c1 11.4%
